Source: PubChem BioAssay
Rows were chosen to be rich in hits. Some 3.6% of all compounds tested hit in one or more screens of this group.
mHTT-CaM PPI inh: inhibitors of human mutant huntingtin-calmodulin interaction. P42858. AlphaScreen His-mHTT/GST-CaM binding, luminescence. inhibition, % at 15 µM. hit rate 3.6% among 190,000. AID 1671202;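 further: 0% = both proteins with DMSO and 100% = one protein alone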
Pf apPOL inh: Pf-apPOL DNA polymerase inhibition; Recombinant Pf-apPOL, molecular beacon fluorescence, 1.5 h; AID 1794808; inhibition, % at 10 µM; hit rate 0.25% among 210,000
Active calls of the source: *. No stated cut-off is given here; in the data, active means inhibition above about 50%; inactive means the rest.

CCC(NS(=O)(=O)c1ccc(C)cc1)C(=O)NC1CCCC(C)C1C (stereo not drawn) was read as mHTT-CaM PPI inh -15.0 and Pf apPOL inh -4.0.
Screening COc1ccc(-c2cc(O)cc3sc(=O)oc23)cc1 returned mHTT-CaM PPI inh 74.0* and Pf apPOL inh 1.8.
`Cc1ccnc(SC=CC(=O)c2ccccc2)n1` gave Pf apPOL inh -2.6.
`Cc1ccc(C)c(N2CCN(C(=O)c3ccc(-c4nccnc4N(C)C)cc3)CC2)c1` gave mHTT-CaM PPI inh 94.2* and Pf apPOL inh -4.1.
Screening CC(=O)C1=C(C)NC(SCC(=O)c2ccccc2)=C(C#N)C1c1ccc(Cl)cc1 (stereo not drawn) returned mHTT-CaM PPI inh -22.3 and Pf apPOL inh 5.1.
CCN1c2ccc(C)cc2C(=O)NC12CCN(C(=O)c1ccc(Cl)cc1)CC2 was read as mHTT-CaM PPI inh -5.6 and Pf apPOL inh -4.4.
For Brc1ccc(-c2nn3c(-c4ccccn4)nnc3s2)o1 the results were mHTT-CaM PPI inh 84.7*.
CCn1cnc2ccc(-c3noc(-c4ccoc4)n3)cc21 was read as mHTT-CaM PPI inh 7.6 and Pf apPOL inh -5.3.
For Cc1ccc(C(=O)Nc2ccc(S(=O)(=O)O)c3cc(S(=O)(=O)O)cc(S(=O)(=O)O)c23)cc1NC(=O)c1cccc(NC(=O)Nc2cccc(C(=O)Nc3cc(C(=O)Nc4ccc(S(=O)(=O)O)c5cc(S(=O)(=O)O)cc(S(=O)(=O)O)c45)ccc3C)c2)c1 the results were Pf apPOL inh 53.4*.
For CCNc1cc(N2CCCC(CCC(=O)NCCN(C)C)C2)ncn1 (stereo not drawn) the results were mHTT-CaM PPI inh -4.8 and Pf apPOL inh -5.2.
Screening COc1cccc(C2C3=C(CC(C)(C)CC3=O)NC3=C2C(=O)c2ccccc23)c1OC (stereo not drawn) returned mHTT-CaM PPI inh 44.0 and Pf apPOL inh -6.5.
Screening O=C(C[C@H]1C(=O)N(Cc2ccccc2)C[C@@H]1Cc1ccccc1)Nc1ccc(Br)cc1 returned mHTT-CaM PPI inh 52.4* and Pf apPOL inh -0.5.
Screening COc1cc(C2=N/C(=C\C=C\c3ccccc3)C(=O)O2)cc(OC)c1OC returned mHTT-CaM PPI inh 61.0* and Pf apPOL inh 1.3.
Screening CN1CC=C2C(C#N)=C(N)C(C#N)(C#N)C(c3ccccc3)C2C1 (stereo not drawn) returned mHTT-CaM PPI inh 4.0 and Pf apPOL inh 0.0.
Cc1ccc(NC(=O)CSc2nc3c(c(=O)n2C)SC(C)C3)cc1 (stereo not drawn) was read as mHTT-CaM PPI inh 11.0 and Pf apPOL inh -1.0.
Screening COc1cc(OC)c2ccc(=O)oc2c1C(CCN1CCCC(C)C1)c1ccc(N(C)C)cc1 (stereo not drawn) returned mHTT-CaM PPI inh 54.1* and Pf apPOL inh -1.1.
CN1c2ccccc2C(=O)NC12CCN(C(=O)Nc1cccc(Cl)c1)CC2 was read as mHTT-CaM PPI inh -7.3 and Pf apPOL inh -0.8.
`Cc1ccccc1Cn1c(=O)c(CCC(=O)NC2CCCCC2C)nc2ccccc21` (stereo not drawn) gave mHTT-CaM PPI inh -7.0 and Pf apPOL inh -5.3.
`O=C(CC1(O)C(=O)N(Cc2ccccc2)c2ccccc21)c1ccc(Br)s1` (stereo not drawn) gave mHTT-CaM PPI inh 52.4* and Pf apPOL inh -9.1.
Screening FC(F)(F)c1cccc(-c2nnc(-c3ccc(Oc4cc(Cl)cc(Cl)c4)o3)o2)c1 returned Pf apPOL inh 0.2.
Screening COc1cccc(C=Nn2nnc3c(sc4nc(C)cc(C)c43)c2=O)c1 returned Pf apPOL inh 12.0.
For Cn1[nH]c(=O)cc1C(F)(F)F the results were Pf apPOL inh -31.1.
Screening COc1ccccc1NC(=O)Nc1ccc(Cl)c(Cl)c1 returned mHTT-CaM PPI inh -5.2 and Pf apPOL inh -4.6.
`CCC(=O)N1CCCC(c2nc(CCNC(C)=O)cs2)C1` (stereo not drawn) gave mHTT-CaM PPI inh -7.7 and Pf apPOL inh -2.3.
Screening Cc1ccnc2c([N+](=O)[O-])cccc12 returned mHTT-CaM PPI inh -3.6 and Pf apPOL inh -2.5.
For CC(C(=O)N1CCC(N2CCc3ccccc32)CC1)c1ccccc1 (stereo not drawn) the results were mHTT-CaM PPI inh 68.5* and Pf apPOL inh 4.4.
O=C(Nc1ccccc1C(=O)Nc1ccccc1C(=O)O)c1ccccc1 was read as mHTT-CaM PPI inh 80.5* and Pf apPOL inh -21.3.
Screening Cc1cc(C)c2nc(C)cc(Nc3ccc(OCc4ccccc4)cc3)c2c1 returned mHTT-CaM PPI inh 89.8* and Pf apPOL inh 0.1.
For Cc1ccc(C2=NN(C(=O)CN3CCOCC3)C(c3ccccc3Cl)C2)cc1C (stereo not drawn) the results were mHTT-CaM PPI inh 24.6 and Pf apPOL inh -4.3.
Screening O=C(COc1ccccc1)N1CCN=C1N1CCCCC1 returned mHTT-CaM PPI inh -2.6 and Pf apPOL inh -6.0.
O=C(NC(Nc1cccc(Cl)c1)C(=O)c1ccccc1)c1cccs1 (stereo not drawn) was read as mHTT-CaM PPI inh 67.0* and Pf apPOL inh 27.1.
